In article PMC4081100, “A DNA-binding-site landscape and regulatory network analysis for NAC transcription factors in Arabidopsis thaliana”:

Legend:
Assay in all cases: universal protein binding microarray (PBM); transcription factors of Arabidopsis thaliana; high values mean tight binding
[1] = molecular target: GST-NTL6(1-168) (Arabidopsis thaliana, UniProt Q9SCK6 1-168); conditions: protein: recombinant; tags: GST; chain copies: 2; dsDNA, one strand shown
In short: (§1)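 Cells were induced to make GST-tagged NAC-domain, full-length or DNA-binding-domain proteins, and zinc acetate was added for zinc-finger proteins. These proteins were purified on glutathione–Sepharose 4B, quantified by A280 or anti-GST western blot, and applied in duplicate at 200 to 500 nM final to custom all-10-mer Agilent 4 × 180K arrays that primer extension had made double-stranded. Binding is given as the normalised enrichment score (E-score) for scored gapped and ungapped 8-mers.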

[2] = molecular target: T1, GST-ANAC055(1-171) (Arabidopsis thaliana, UniProt Q9LDY8 1-171); conditions: protein: recombinant; tags: GST; chain copies: 2; dsDNA, one strand shown
T1 sequence: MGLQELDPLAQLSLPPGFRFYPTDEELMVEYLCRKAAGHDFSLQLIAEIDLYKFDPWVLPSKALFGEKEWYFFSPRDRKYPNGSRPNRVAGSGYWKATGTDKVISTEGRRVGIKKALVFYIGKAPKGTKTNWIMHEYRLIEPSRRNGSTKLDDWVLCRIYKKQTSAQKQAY
In short: as §1

[3] = molecular target: T2, GST-ATAF1 NAC domain (Arabidopsis thaliana, UniProt Q39013 7-158); conditions: protein: recombinant; tags: GST; chain copies: 2; dsDNA, one strand shown
T2 sequence: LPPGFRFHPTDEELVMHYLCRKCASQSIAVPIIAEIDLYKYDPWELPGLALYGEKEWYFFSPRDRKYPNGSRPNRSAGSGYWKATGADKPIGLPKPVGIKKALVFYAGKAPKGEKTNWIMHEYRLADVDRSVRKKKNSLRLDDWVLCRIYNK
In short: as §1

[4] = molecular target: T3, GST-ANAC092(1-285) full length (Arabidopsis thaliana, UniProt Q9FKA0 1-285); conditions: protein: recombinant; tags: GST; chain copies: 2; dsDNA, one strand shown
T3 sequence: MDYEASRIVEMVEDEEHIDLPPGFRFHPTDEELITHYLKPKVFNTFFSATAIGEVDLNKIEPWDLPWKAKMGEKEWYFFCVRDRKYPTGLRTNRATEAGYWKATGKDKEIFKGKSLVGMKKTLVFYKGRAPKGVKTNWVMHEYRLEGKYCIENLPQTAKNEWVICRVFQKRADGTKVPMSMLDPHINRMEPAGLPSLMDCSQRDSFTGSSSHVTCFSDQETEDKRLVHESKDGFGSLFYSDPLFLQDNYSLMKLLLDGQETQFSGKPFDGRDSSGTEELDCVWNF
In short: as §1

[5] = molecular target: T4, GST-NST2(1-184) (Arabidopsis thaliana, UniProt Q9M274 1-184); conditions: protein: recombinant; tags: GST; chain copies: 2; dsDNA, one strand shown
T4 sequence: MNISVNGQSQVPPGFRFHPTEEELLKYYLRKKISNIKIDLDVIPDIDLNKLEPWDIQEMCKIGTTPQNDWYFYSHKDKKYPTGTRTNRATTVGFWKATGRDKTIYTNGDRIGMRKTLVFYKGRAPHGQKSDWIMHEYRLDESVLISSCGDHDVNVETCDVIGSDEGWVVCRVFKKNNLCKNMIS
In short: as §1

[6] = molecular target: T5, GST-SND1(1-203) (Arabidopsis thaliana, UniProt Q9LPI7 1-203); conditions: protein: recombinant; tags: GST; chain copies: 2; dsDNA, one strand shown
T5 sequence: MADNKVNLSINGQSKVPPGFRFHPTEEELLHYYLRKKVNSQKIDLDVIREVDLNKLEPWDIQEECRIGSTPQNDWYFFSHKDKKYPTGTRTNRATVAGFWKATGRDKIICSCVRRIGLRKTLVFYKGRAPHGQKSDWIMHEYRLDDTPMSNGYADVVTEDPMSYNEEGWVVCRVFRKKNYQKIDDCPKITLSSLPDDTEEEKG
In short: as §1

[7] = molecular target: T6, GST-VND3 NAC domain (Arabidopsis thaliana, UniProt Q9FH59 12-162); conditions: protein: recombinant; tags: GST; chain copies: 2; dsDNA, one strand shown
T6 sequence: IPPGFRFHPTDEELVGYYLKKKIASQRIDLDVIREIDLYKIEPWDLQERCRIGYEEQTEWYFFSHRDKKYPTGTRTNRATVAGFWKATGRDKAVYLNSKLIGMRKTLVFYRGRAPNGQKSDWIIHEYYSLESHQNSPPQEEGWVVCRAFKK
In short: as §1

[8] = molecular target: T7, GST-VND7 NAC domain (Arabidopsis thaliana, UniProt Q9C8W9 9-158); conditions: protein: recombinant; tags: GST; chain copies: 2; dsDNA, one strand shown
T7 sequence: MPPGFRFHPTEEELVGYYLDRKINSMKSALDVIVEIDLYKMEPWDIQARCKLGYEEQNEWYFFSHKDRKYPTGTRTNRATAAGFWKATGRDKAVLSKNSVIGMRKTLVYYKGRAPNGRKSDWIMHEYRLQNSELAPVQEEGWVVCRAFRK
In short: as §1

[9] = molecular target: GST-WRKY1(266-371) (Arabidopsis thaliana, UniProt Q9SI37 266-371); conditions: protein: recombinant; tags: GST; dsDNA, one strand shown
Chain of GST-WRKY1(266-371) (Q9SI37 266-371): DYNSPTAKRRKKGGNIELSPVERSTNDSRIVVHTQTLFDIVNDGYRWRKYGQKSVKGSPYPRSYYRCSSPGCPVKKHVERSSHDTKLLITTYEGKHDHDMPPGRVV
In short: as §1

[10] = molecular target: T8, GST-ANAC092(1-176) (Arabidopsis thaliana, UniProt Q9FKA0 1-176); conditions: protein: recombinant; tags: GST; chain copies: 2; dsDNA, one strand shown
T8 sequence: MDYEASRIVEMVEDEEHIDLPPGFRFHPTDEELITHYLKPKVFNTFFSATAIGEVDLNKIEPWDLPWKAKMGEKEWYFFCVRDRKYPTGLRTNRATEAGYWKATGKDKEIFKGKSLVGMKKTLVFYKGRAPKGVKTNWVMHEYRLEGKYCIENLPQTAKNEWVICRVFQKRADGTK
In short: as §1

[11] = molecular target: T9, GST-ANAC019 NAC domain (Arabidopsis thaliana, UniProt Q9C932 14-162); conditions: protein: recombinant; tags: GST; chain copies: 2; dsDNA, one strand shown
T9 sequence: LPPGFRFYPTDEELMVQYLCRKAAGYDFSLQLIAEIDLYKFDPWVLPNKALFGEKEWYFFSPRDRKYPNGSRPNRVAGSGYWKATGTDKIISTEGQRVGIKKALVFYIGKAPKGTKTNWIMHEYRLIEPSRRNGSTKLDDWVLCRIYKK
In short: as §1

[12] = molecular target: T10, GST-NAP(1-166) (Arabidopsis thaliana, UniProt O49255 1-166); conditions: protein: recombinant; tags: GST; chain copies: 2; dsDNA, one strand shown
T10 sequence: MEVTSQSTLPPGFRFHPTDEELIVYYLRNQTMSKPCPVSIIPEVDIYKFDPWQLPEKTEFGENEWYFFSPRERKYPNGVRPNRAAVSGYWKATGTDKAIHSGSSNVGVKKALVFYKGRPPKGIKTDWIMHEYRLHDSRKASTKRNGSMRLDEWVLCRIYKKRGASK
In short: as §1

[13] = molecular target: T11, GST-NTL8 NAC domain (Arabidopsis thaliana, UniProt Q9XIN7 14-156); conditions: protein: recombinant; tags: GST; chain copies: 2; dsDNA, one strand shown
T11 sequence: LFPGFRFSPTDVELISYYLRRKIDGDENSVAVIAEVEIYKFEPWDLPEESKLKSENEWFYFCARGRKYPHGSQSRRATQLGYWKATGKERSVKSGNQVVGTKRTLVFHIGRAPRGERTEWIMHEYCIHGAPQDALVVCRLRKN
In short: as §1

Chain of GST-NTL6(1-168) (Q9SCK6 1-168): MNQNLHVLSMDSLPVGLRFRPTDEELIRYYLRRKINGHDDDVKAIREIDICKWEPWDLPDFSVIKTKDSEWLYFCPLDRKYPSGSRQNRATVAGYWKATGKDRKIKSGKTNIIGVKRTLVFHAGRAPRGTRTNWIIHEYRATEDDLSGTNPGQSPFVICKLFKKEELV

Sequence | binding signal [1] | binding signal [2] | binding signal [3] | binding signal [4] | binding signal [5] | binding signal [6] | binding signal [7] | binding signal [8] | binding signal [9] | binding signal [10] | binding signal [11] | binding signal [12] | binding signal [13]
TAAGTCAA | 0.268 E-score | 0.121 E-score | 0.208 E-score | 0.158 E-score | 0.172 E-score | 0.175 E-score | 0.0988 E-score | 0.145 E-score | 0.483 E-score | – | – | – | –
AGTCAAAA | – | – | 0.234 E-score | 0.0672 E-score | – | 0.111 E-score | 0.104 E-score | 0.0632 E-score | 0.47 E-score | 0.157 E-score | 0.0721 E-score | – | –
CGTCAACG | – | – | 0.0746 E-score | 0.159 E-score | – | 0.0973 E-score | 0.0692 E-score | 0.0989 E-score | 0.47 E-score | 0.117 E-score | 0.109 E-score | 0.108 E-score | –
ACGTCTCC | – | 0.353 E-score | 0.368 E-score | 0.33 E-score | 0.167 E-score | 0.182 E-score | 0.34 E-score | 0.322 E-score | 0.0802 E-score | 0.21 E-score | 0.411 E-score | 0.273 E-score | 0.052 E-score
AAAGTCAT | – | – | 0.14 E-score | 0.119 E-score | 0.0576 E-score | 0.162 E-score | 0.0602 E-score | 0.121 E-score | 0.428 E-score | – | – | 0.0502 E-score | –
CAACACGC | – | 0.227 E-score | 0.172 E-score | 0.436 E-score | 0.229 E-score | 0.259 E-score | 0.162 E-score | 0.218 E-score | 0.125 E-score | 0.418 E-score | 0.304 E-score | 0.252 E-score | 0.0505 E-score
TAGAGTAA | – | 0.0921 E-score | 0.0567 E-score | 0.263 E-score | 0.216 E-score | 0.401 E-score | 0.117 E-score | 0.128 E-score | 0.0876 E-score | 0.177 E-score | – | – | 0.065 E-score
GCGTGTAA | 0.0655 E-score | 0.222 E-score | 0.201 E-score | 0.438 E-score | 0.275 E-score | 0.347 E-score | 0.246 E-score | 0.2 E-score | – | 0.444 E-score | 0.297 E-score | 0.155 E-score | –
AGACACGC | – | 0.0867 E-score | 0.165 E-score | 0.42 E-score | 0.107 E-score | 0.215 E-score | 0.0792 E-score | 0.165 E-score | 0.084 E-score | 0.364 E-score | 0.0909 E-score | 0.0846 E-score | 0.0629 E-score
TAAGGTCA | 0.242 E-score | – | 0.094 E-score | – | – | 0.132 E-score | 0.223 E-score | 0.143 E-score | 0.441 E-score | – | – | 0.14 E-score | 0.0905 E-score
GAGACGTA | – | 0.395 E-score | 0.411 E-score | 0.331 E-score | 0.236 E-score | 0.322 E-score | 0.418 E-score | 0.413 E-score | 0.0734 E-score | 0.194 E-score | 0.432 E-score | 0.396 E-score | –
ATTGCGTG | – | 0.452 E-score | 0.355 E-score | 0.494 E-score | 0.459 E-score | 0.471 E-score | 0.441 E-score | 0.46 E-score | 0.0947 E-score | 0.494 E-score | 0.466 E-score | 0.458 E-score | 0.188 E-score
CACGTTAA | 0.0985 E-score | 0.243 E-score | 0.219 E-score | 0.442 E-score | 0.301 E-score | 0.377 E-score | 0.184 E-score | 0.156 E-score | – | 0.429 E-score | 0.125 E-score | 0.129 E-score | –
CGTGCACG | – | 0.424 E-score | 0.304 E-score | 0.418 E-score | 0.221 E-score | 0.0947 E-score | 0.426 E-score | 0.391 E-score | 0.0812 E-score | 0.354 E-score | 0.464 E-score | 0.378 E-score | 0.0868 E-score
ATACGAAA | 0.184 E-score | 0.202 E-score | 0.259 E-score | 0.421 E-score | 0.271 E-score | 0.239 E-score | 0.296 E-score | 0.205 E-score | – | 0.393 E-score | 0.166 E-score | 0.251 E-score | –
